Experimental data published in PubChem BioAssay (EPA / NIEHS).
Values joined by “and” are separate entries in the source; they are usually repeats but may differ in a detail not shown here. Equal values may be shown once. Active and inactive are the calls of the source. How the source made its calls: active means hit-call score of the fitted dose curve at least 0.9, where 1 is the maximum; inactive means score below 0.9.

Experiment: BSK_LPS_SRB: Viability Assessment in the BioMAP Diversity Plus: LPS Assay (AID 2283079);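 further: measured one day after compound addition; fitted in both directions against DMSO so loss or gain of signal counts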
Details: primary human HUVEC with PBMC
Experimental: BSK_LPS is a cell-based, multiplexed-readout assay that uses umbilical vein endothelium and peripheral blood mononuclear cells, a human vascular primary cell co-culture, with measurements taken at 24 hours after chemical dosing in a 96-well plate.BSK_LPS_SRB is an assay component measured in the BSK_LPS assay. It measures 0.1% sulforhodamine related to cell death using Sulforhodamine staining technology.Data from the assay component BSK_LPS_SRB was analyzed into 1 assay endpoint. This assay endpoint, BSK_LPS_SRB, was analyzed with bidirectional fitting relative to DMSO as the negative control and baseline of activity. Using a type of viability reporter, gain or loss-of-signal activity can be used to understand changes in the signaling. Furthermore, this assay endpoint can be referred to as a primary readout, because this assay has produced multiple assay endpoints where this one serves a signaling function. To generalize the intended target to other relatable targets, this assay endpoint is annotated to the cell morphology intended target family, where the subfamily is cell conformation.
The levels of cell surface (or secreted, indicated by the prefix "s") biomarker endpoints were measured by ELISA. Overt cytotoxicity to cells in confluent adherent cultures (all systems other than the BT system) was assessed by measuring total protein levels using sulforhodamine B (SRB) staining in parallel cultures at the time of biomarker measurements, indicated as SRB endpoints. For proliferation assays for adherent cell types, individual cell types are cultured at sub-confluence and relative cell numbers quantified by SRB staining at time points optimized for each system (48 h: 3C and CASM3C systems; 72 h: BT and HDF3CGF systems; 96 h: SAg system). SRB was performed by staining cells with 0.1% SRB after fixation with 10% TCA and reading wells at 560 nm.Viability and proliferation of PBMC (T cells) was quantified by Alamar Blue reduction for the SAg and BT systems. For PBMC viability (referred to as PBMC Cytotoxicity within the assay endpoint names), cells were plated (75,000/well in a 96-well plate) and then chemical samples added for 1 h before addition of activators, SEB and TSST-1 (20 ng/mL final concentration each). Cells were incubated for 90 h. Then, Alamar Blue (20 uL/well) (Invitrogen, Cat DAL1100) was added for 6 h, and the plates were read with a fluorescence microplate reader at 546/580 nm (excitation/emission). For PBMC proliferation, cells were plated and activated as above but incubated for only 16 h prior to addition of Alamar Blue. Plates were read after 6 h.

SMILES	outcome	AC50
N#Cc1ccc(N(CC(N)=O)CC(F)(F)F)cc1C(F)(F)F	inactive	–
CCOP(=S)(OCC)SCSC(C)(C)C	inactive	–
CC(C)C(=O)OCC(C)(C)C(OC(=O)C(C)C)C(C)C (stereo not given)	inactive	–
NS(=O)(=O)C(F)(F)C(F)(F)C(F)(F)C(F)(F)C(F)(F)C(F)(F)C(F)(F)C(F)(F)F	–	28.9 µM (active) and 44.6 µM (active) and 44.3 µM (active)
Cc1cc(O)ccc1Cl	inactive	–
c1ccc(-c2ccccc2)cc1	inactive	–
c1cc2ccc3cccc4ccc(c1)c2c34	inactive	–
CCOC(=O)C(O)(c1ccc(Cl)cc1)c1ccc(Cl)cc1	–	34.2 µM (active)
C[C@]12CCC(=O)C=C1CC[C@@H]1[C@@H]2CC[C@]2(C)C(=O)CC[C@@H]12	inactive	–
COc1ccc(O)c(C(C)(C)C)c1	inactive	–
Nc1ccc(-c2ccc(N)cc2)cc1	inactive	–
COS(=O)(=O)OC	inactive	–
CN(C)c1nc(=O)n(C2CCCCC2)c(=O)n1C	inactive	–
CCCCCCCCOC(=O)c1ccccc1C(=O)OCCCCCCCC	inactive	–
Sc1ccccc1	inactive	–
CO/C=C(/C(=O)OC)c1ccccc1COc1cccc(C(F)(F)F)n1	–	10.6 µM (active)
Clc1ccc(C(c2ccccc2Cl)C(Cl)(Cl)Cl)cc1 (stereo not given)	–	19.2 µM (active)
Cc1cc(-c2ccc(N)c(C)c2)ccc1N	inactive	–
O=C(O)C(F)(F)C(F)(F)C(F)(F)C(F)(F)C(F)(F)F	inactive	–
C=CC(=O)NCNC(=O)C=C	inactive	–

SMILES	outcome	AC50
O=C(NC(=O)c1c(F)cccc1F)Nc1cc(Cl)c(OC(F)(F)C(F)F)c(Cl)c1	inactive	–
C=CC(N)=O	inactive	–
O=C(O)C(F)(F)C(F)(F)C(F)(F)C(F)(F)C(F)(F)C(F)(F)C(F)(F)C(F)(F)C(F)(F)F	–	31.3 µM (active) and 56.6 µM (active) and 54.8 µM (active)
CCSC(=O)N(CC)C1CCCCC1	inactive	–
Cc1cccc(C)c1N	inactive	–
CCC(C)(c1ccc(O)cc1)c1ccc(O)cc1	–	20 µM (active)
Cc1cc2c3c(c1)C(c1ccccc1)=N[C@@H](NC(=O)c1ccncc1)C(=O)N3CC2	inactive	–
O=S(=O)(O)C(F)(F)C(F)(F)C(F)(F)C(F)(F)C(F)(F)C(F)(F)F	inactive	–
CCCCCCCCCc1ccc(O)cc1	–	23.1 µM (active)
ClC1=C(Cl)[C@]2(Cl)[C@@H]3[C@@H](Cl)[C@H]4O[C@H]4[C@@H]3C1(Cl)C2(Cl)Cl	–	6.81 µM (active)
Oc1c(Cl)c(Cl)c(Cl)c(Cl)c1Cl	–	15.1 µM (active) and 26.4 µM (active)
CN(C)CCO	inactive	–
O=C(N[C@H]1CN2CCC1CC2)c1cc2ccoc2cn1	inactive	–
C[C@]12CCC(=O)C=C1CC[C@@H]1[C@@H]2CC[C@@]2(C)[C@H]1CC[C@]2(C)O	inactive	–
Cc1ccc(O)c(C)c1	inactive	–
Cc1ccccc1[N+](=O)[O-]	inactive	–
Clc1ccc(Cl)cc1	inactive	–
CCCCCCCCCC[N+](C)(C)CCCCCCCCCC	–	5.32 µM (active)
ClC1=C(Cl)[C@]2(Cl)[C@@H]3[C@@H]4C[C@@H]([C@H]5O[C@@H]45)[C@@H]3[C@@]1(Cl)C2(Cl)Cl	inactive	–
CC#Cc1cc(C)nc(Nc2ccccc2)n1	inactive	–
